Assay outcomes (PubChem BioAssay)
Shown are actives, neighbours in structure and some others; about 3.7% of the full set was active somewhere.
Bead autofluor: counter-screen for toxin protease inhibitors: compound fluorescence; AID 624483; 3.1% of 360,000 active; compound autofluorescence counterscreen, microsphere flow cytometry; active compounds read high; fluorescence intensity (test concentration not listed); in the data active = fluorescence intensity above about 16000; inconclusive = no clear call, values can overlap the other calls
MazEF act: activators of E. coli MazEF toxin-antitoxin RNase, primary screen, biochemical, fluorescence, uHTS | Endoribonuclease toxin MazF (Escherichia coli (strain K12)), P0AE70 | FAM/BHQ RNA-DNA oligo cleavage fluorescence, 5 h | activation, % at 20 µM | 0.32% of 350,000 active; in the data active = activation above about 50%
BoNT-F LC inh: BoNT/F light chain protease inhibitors, primary screen, biochemical, flow cytometry, MLPCN library | Multiplex microsphere protease cleavage assay | inhibition, % at 10 µM | 0.22% of 360,000 active; in the data active = inhibition above about 35%, passing the limit was not always enough; inconclusive = no clear call, values can overlap the other calls; note: plate controls were buffer without enzyme for full effect and enzyme alone for no effect
Anthrax LF inh2: Bacillus anthracis LF protease inhibitors, primary screen, biochemical, multiplex microsphere, MLPCN library; Lethal factor (Bacillus anthracis), P15917; multiplex microsphere protease cleavage assay; inhibition, % at 10 µM; 0.12% of 360,000 active; AID 588501, 2011; note: plate controls were buffer without enzyme for full effect and enzyme alone for no effect
Target sequence (P15917 whole entry, looked up): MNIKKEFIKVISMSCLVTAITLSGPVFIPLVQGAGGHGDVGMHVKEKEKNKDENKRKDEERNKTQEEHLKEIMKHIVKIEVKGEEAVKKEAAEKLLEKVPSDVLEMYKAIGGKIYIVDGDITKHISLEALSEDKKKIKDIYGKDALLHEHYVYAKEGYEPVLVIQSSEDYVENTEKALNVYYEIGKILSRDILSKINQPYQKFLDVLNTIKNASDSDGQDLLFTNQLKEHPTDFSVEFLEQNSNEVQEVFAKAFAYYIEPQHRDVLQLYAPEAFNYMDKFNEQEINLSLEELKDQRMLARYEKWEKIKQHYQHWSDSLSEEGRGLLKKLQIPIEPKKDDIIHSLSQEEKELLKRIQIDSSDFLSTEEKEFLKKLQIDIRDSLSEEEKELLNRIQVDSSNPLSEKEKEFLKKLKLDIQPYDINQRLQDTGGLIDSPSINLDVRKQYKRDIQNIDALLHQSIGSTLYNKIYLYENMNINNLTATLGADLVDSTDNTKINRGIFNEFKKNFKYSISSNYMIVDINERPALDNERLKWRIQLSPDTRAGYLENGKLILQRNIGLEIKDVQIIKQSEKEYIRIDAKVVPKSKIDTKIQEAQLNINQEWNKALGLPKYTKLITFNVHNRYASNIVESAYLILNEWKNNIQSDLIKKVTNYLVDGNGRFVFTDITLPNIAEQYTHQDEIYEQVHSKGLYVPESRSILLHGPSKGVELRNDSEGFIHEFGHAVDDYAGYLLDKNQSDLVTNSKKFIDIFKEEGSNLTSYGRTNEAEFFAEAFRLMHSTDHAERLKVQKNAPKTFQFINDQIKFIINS
BoNT-A LC inh2: BoNT/A light chain protease inhibitors, primary screen, biochemical, flow cytometry, MLPCN library; multiplex microsphere protease substrate cleavage; inhibition, % at 10 µM; 0.17% of 360,000 active; AID 588499, 2011; note: plate controls were buffer without enzyme for full effect and enzyme alone for no effect
* hit, by the source's call. Cut-off read from the data, not from the text of the source, unless noted: active = inhibition above about 30%; inconclusive = no clear call, values can overlap the other calls; inactive = below that.

What do the screens show for `COc1ccc(-c2nn(-c3ccccc3)cc2CNC[C@H]2O[C@@H](n3cnc4c(=O)[nH]c(N)nc43)[C@H](O)[C@@H]2O)cc1`?
Bead autofluor: 6002; BoNT-F LC inh: -10; Anthrax LF inh2: -9; BoNT-A LC inh2: -2

What do the screens show for `CCCCC1CCC(C(=O)Nc2ccc(S(=O)(=O)Nc3nccs3)cc2)CC1` (centres undefined)?
Bead autofluor: 24211*; MazEF act: 0; BoNT-F LC inh: -4; Anthrax LF inh2: -2; BoNT-A LC inh2: inconclusive

What do the screens show for `CSc1ccc(S(=O)(=O)NCc2ccccc2)cc1`?
Bead autofluor: 22207*; MazEF act: -4; BoNT-F LC inh: 2; Anthrax LF inh2: 0; BoNT-A LC inh2: 1

How did O=C(Nc1ccc(F)cc1)N1CCC(c2nc3c(nnn3Cc3cccc(Cl)c3)c(=O)[nH]2)CC1 do in these assays?
Bead autofluor: 25569*; MazEF act: -13; BoNT-F LC inh: -10; Anthrax LF inh2: -2; BoNT-A LC inh2: -5

How did NS(=O)(=O)c1cccc(NC(=O)COC(=O)Cc2n[nH]c(=O)c3ccccc23)c1 do in these assays?
MazEF act: -1

Results for COc1ccc(-c2cc3nc(C4CCN(C(=O)OC(C)(C)C)CC4)c(C(=O)O)cn3n2)cc1 ?
Bead autofluor: 22638*; MazEF act: -1; BoNT-F LC inh: 4; Anthrax LF inh2: 0; BoNT-A LC inh2: 1

How did O=C(c1ccc(F)cc1)N1CCC(N2CCCCCC2)CC1 do in these assays?
Bead autofluor: 16826*; MazEF act: -10; BoNT-F LC inh: -4; Anthrax LF inh2: -3; BoNT-A LC inh2: 0

How did CN1CCc2c(sc3c2C(=O)NC(c2ccco2)N3)C1 (centres undefined) do in these assays?
Bead autofluor: 18769*; MazEF act: -63; BoNT-F LC inh: -7; Anthrax LF inh2: -2; BoNT-A LC inh2: 6

What do the screens show for `C=CCc1cccc2ccc(=O)oc12`?
Bead autofluor: 6128; MazEF act: 1; BoNT-F LC inh: 37*; Anthrax LF inh2: 19; BoNT-A LC inh2: 4

Results for COc1ccc(N2CCN(C(=O)Cc3ccc(-n4c(=O)[nH]c5ccccc5c4=O)cc3)CC2)cc1 ?
Bead autofluor: 4148; MazEF act: 3; BoNT-F LC inh: 10; Anthrax LF inh2: -1; BoNT-A LC inh2: -1

How did CCCN(CCC)S(=O)(=O)c1ccc(NC(=O)Cc2cccs2)cc1 do in these assays?
Bead autofluor: 25405*; MazEF act: 2; BoNT-F LC inh: -5; Anthrax LF inh2: 0; BoNT-A LC inh2: inconclusive

What do the screens show for `Cc1cccc(N2CCN(C(=O)CCc3nc4ccccc4c(=O)[nH]3)CC2)c1C`?
Bead autofluor: 3497; MazEF act: 3; BoNT-F LC inh: 2; Anthrax LF inh2: -11; BoNT-A LC inh2: 0

What do the screens show for `NC(c1ccccc1)c1csc(Nc2ccc(C(=O)c3ccccc3)cc2)n1` (centres undefined)?
Bead autofluor: 3875; BoNT-F LC inh: -14; Anthrax LF inh2: -4; BoNT-A LC inh2: 0

How did CCOC(=O)Cn1c(CN2CCN(C(c3ccccc3)c3ccccc3)CC2)nc2c1c(=O)n(C)c(=O)n2C do in these assays?
Bead autofluor: 4602; MazEF act: 15; BoNT-F LC inh: -2; Anthrax LF inh2: -11; BoNT-A LC inh2: -1

Results for Cc1ccc(C(=O)Nc2cccc(C(=O)N3CCN(C)CC3)c2)cc1 ?
Bead autofluor: 8113; MazEF act: 9; BoNT-F LC inh: 1; Anthrax LF inh2: 5; BoNT-A LC inh2: 0

Results for Cn1c(Cl)nc2c1c(=O)n(Cc1cccc(Br)c1)c(=O)n2C ?
Bead autofluor: 20509*; MazEF act: 2; BoNT-F LC inh: -1; Anthrax LF inh2: 0; BoNT-A LC inh2: 0

What do the screens show for `CC1CCc2nc3ccccc3c(C(=O)OCC(=O)NC3CCS(=O)(=O)C3)c2C1` (centres undefined)?
Bead autofluor: 3873; MazEF act: -8; BoNT-F LC inh: 0; Anthrax LF inh2: -2; BoNT-A LC inh2: 0

What do the screens show for `CCOC(=O)c1c(-n2c(C)cc(C=C3C(=O)NC(=S)NC3=O)c2C)sc2c1CCCC2`?
Bead autofluor: 9156; MazEF act: -49; BoNT-F LC inh: 29; Anthrax LF inh2: 38*; BoNT-A LC inh2: 36*

What do the screens show for `Cn1c(=O)cc(OCC(=O)NCCCN2CCN(c3ccccc3F)CC2)c2ccccc21`?
Bead autofluor: 20602*; MazEF act: 0; BoNT-F LC inh: 8; Anthrax LF inh2: 0; BoNT-A LC inh2: 4
